PubChem BioAssay (EPA / NIEHS)
“And” between values parts separate entries of the source, which are not always exact repeats. Identical values can stand only once. Results filed as inconclusive are left out. The source holds several records for some structures; these can differ, active in one and inactive in another. The source made the active and inactive calls. The calls were made as follows, unless noted: active = hit-call score of the fitted dose curve at least 0.9, where 1 is the maximum; inactive = score below 0.9.

Legend:
[1] = target: Glucocorticoid receptor (Homo sapiens) (UniProt P04150); assay: ATG_GR_TRANS: Attagene TRANS-FACTORIAL HepG2 Assay for human Glucocorticoid Receptor (GR) (AID 2282978; active = hit-call score of the fitted dose curve at least 0.9, where 1 is the maximum;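 also: activators score as hits since higher reporter transcript over DMSO is fitted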); conditions: HepG2 Attagene TRANS GR reporter, mRNA transcription
Sequence of Glucocorticoid receptor (Homo sapiens) (P04150 whole entry, looked up, the tested form may be a part): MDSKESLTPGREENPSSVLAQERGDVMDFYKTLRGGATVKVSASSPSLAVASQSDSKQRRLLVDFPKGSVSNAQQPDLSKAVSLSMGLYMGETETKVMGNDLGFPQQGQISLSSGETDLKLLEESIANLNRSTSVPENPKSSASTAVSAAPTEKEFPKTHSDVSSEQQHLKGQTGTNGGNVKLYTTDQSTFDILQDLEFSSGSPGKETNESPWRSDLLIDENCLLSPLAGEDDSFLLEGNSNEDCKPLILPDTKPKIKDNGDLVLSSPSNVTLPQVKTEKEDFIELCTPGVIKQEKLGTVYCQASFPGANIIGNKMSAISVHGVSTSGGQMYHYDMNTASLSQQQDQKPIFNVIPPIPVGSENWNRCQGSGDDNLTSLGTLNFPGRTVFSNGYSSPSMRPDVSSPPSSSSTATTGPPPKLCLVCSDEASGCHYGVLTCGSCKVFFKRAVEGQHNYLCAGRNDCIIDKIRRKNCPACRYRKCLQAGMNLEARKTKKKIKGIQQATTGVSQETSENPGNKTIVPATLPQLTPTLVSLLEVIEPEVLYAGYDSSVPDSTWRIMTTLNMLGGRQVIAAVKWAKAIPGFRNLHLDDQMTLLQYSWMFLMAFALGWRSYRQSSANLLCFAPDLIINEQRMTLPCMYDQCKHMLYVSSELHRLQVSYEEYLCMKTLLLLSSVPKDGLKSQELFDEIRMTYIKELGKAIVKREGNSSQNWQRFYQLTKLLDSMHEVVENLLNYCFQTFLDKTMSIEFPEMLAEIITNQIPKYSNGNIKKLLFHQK
In short: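 Fluorescent capillary-electrophoresis quantitation of reporter mRNA is the readout, taken 24 h after dosing human HepG2 cells carrying transiently transfected GAL4-UAS reporter units activated by chimeric NR-GAL4 fusions; activity scored as induction over DMSO.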

[2] = target: Oxysterols receptor LXR-alpha (Homo sapiens) (UniProt Q13133); assay: ATG_LXRa_TRANS: Attagene TRANS-FACTORIAL HepG2 Assay for human Liver X Receptor alpha (LXRa) (AID 2282980; active = hit-call score of the fitted dose curve at least 0.9, where 1 is the maximum); conditions: HepG2 Attagene TRANS reporter, LXRa transactivation
Sequence of Oxysterols receptor LXR-alpha (Homo sapiens) (Q13133 whole entry, looked up, the tested form may be a part): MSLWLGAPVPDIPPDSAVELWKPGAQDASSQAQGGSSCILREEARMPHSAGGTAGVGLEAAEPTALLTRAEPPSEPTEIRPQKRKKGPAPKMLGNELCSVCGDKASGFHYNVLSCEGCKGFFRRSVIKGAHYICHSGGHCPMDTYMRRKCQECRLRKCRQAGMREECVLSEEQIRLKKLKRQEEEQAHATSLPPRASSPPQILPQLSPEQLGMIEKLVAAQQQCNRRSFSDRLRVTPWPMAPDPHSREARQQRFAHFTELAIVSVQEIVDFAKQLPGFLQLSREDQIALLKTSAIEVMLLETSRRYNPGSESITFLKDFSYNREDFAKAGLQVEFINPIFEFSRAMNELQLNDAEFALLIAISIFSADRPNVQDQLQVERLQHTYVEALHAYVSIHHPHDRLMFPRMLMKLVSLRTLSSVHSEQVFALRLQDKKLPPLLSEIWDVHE
In short: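 Read-out: reporter transcript levels by RT-PCR plus capillary electrophoresis, fluorescence intensity. Transiently transfected HepG2, exogenous NR-GAL4 chimera, GAL4-UAS reporters; 24 h compound exposure. Activity = increase over DMSO negative control.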

[3] = target: Oxysterols receptor LXR-beta (Homo sapiens) (UniProt P55055); assay: ATG_LXRb_TRANS: Attagene TRANS-FACTORIAL HepG2 Assay for human Liver X Receptor beta (LXRb) (AID 2282981; active = hit-call score of the fitted dose curve at least 0.9, where 1 is the maximum); conditions: HepG2 Attagene TRANS GAL4-LXRb reporter, mRNA
Sequence of Oxysterols receptor LXR-beta (Homo sapiens) (P55055 whole entry, looked up, the tested form may be a part): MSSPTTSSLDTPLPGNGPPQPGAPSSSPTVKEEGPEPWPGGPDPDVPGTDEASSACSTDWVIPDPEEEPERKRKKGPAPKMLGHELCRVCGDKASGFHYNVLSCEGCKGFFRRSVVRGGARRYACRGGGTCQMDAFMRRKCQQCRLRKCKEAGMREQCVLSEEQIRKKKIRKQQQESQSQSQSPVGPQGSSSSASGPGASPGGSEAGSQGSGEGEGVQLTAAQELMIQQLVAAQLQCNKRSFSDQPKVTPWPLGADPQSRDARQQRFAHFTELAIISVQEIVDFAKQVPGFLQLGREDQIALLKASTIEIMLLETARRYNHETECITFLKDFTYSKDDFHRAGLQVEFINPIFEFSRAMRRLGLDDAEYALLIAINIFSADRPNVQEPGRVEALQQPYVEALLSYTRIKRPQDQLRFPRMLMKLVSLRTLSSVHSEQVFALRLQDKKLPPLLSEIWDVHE
In short: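 Multiplexed reporter assay, HepG2, 24 h dosing. Fluorescence of labelled RT-PCR products after capillary electrophoresis gives transcript level; positive fitting direction relative to DMSO.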

[4] = target: Hepatocyte nuclear factor 4-alpha (Homo sapiens) (UniProt P41235); assay: ATG_HNF4a_TRANS: Attagene TRANS-FACTORIAL HepG2 Assay for human Hepatocyte Nuclear Factor 4 alpha (HNF4a) (AID 2282982; active = hit-call score of the fitted dose curve at least 0.9, where 1 is the maximum); conditions: HepG2 HNF4a transactivation reporter, mRNA readout
Sequence of Hepatocyte nuclear factor 4-alpha (Homo sapiens) (P41235 whole entry, looked up, the tested form may be a part): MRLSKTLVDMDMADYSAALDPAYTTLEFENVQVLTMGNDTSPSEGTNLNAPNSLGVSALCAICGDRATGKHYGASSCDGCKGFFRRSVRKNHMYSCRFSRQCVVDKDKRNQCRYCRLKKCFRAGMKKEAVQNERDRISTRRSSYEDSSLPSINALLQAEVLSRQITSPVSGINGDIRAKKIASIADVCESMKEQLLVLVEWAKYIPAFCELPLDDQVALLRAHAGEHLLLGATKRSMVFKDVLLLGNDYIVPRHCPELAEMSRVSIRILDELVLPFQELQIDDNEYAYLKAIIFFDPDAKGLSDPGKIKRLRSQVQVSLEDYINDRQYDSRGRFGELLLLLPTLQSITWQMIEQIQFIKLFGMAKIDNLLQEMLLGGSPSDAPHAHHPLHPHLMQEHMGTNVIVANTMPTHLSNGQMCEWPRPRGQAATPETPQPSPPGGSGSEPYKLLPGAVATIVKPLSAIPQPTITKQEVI
In short: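 Endpoint reflects transcriptional activation of a GAL4-UAS reporter by an HNF4a-GAL4 chimera in transfected HepG2 cells, 24 h post-dosing. Fluorescence from RT-PCR products separated by capillary electrophoresis; DMSO baseline.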

[5] = ATG_M_06_TRANS: Attagene TRANS-FACTORIAL HepG2 Assay for M06 Transcription Factor (Internal Marker) (AID 2282983; active = hit-call score of the fitted dose curve at least 0.9, where 1 is the maximum); conditions: HepG2 Attagene TRANS M06 internal marker reporter
In short: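 Read-out: fluorescent reporter cDNA fragments resolved by capillary electrophoresis after RT-PCR and HpaI cut. Source cells were HepG2 carrying transfected multi-reporter GAL4 constructs, dosed 24 h. Increase over DMSO control analysed.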

[6] = ATG_M_32_TRANS: Attagene TRANS-FACTORIAL HepG2 Assay for M32 Transcription Factor (Internal Marker) (AID 2282984; active = hit-call score of the fitted dose curve at least 0.9, where 1 is the maximum); conditions: HepG2 Attagene TRANS M32 internal marker reporter
In short: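 Internal-marker readout from a multiplexed transcription reporter panel. HepG2 cells were transfected with GAL4-UAS reporter units, treated 24 hours, and reporter transcript levels determined by fluorescence after RT-PCR and capillary separation.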

[7] = target: Nuclear receptor subfamily 4 group A member 2 (Homo sapiens) (UniProt P43354); assay: ATG_NURR1_TRANS: Attagene TRANS-FACTORIAL HepG2 Assay for human Nuclear Receptor Related Protein 1 (NURR1) (AID 2282985; active = hit-call score of the fitted dose curve at least 0.9, where 1 is the maximum); conditions: HepG2 Attagene TRANS reporter, mRNA readout
Sequence of Nuclear receptor subfamily 4 group A member 2 (Homo sapiens) (P43354 whole entry, looked up): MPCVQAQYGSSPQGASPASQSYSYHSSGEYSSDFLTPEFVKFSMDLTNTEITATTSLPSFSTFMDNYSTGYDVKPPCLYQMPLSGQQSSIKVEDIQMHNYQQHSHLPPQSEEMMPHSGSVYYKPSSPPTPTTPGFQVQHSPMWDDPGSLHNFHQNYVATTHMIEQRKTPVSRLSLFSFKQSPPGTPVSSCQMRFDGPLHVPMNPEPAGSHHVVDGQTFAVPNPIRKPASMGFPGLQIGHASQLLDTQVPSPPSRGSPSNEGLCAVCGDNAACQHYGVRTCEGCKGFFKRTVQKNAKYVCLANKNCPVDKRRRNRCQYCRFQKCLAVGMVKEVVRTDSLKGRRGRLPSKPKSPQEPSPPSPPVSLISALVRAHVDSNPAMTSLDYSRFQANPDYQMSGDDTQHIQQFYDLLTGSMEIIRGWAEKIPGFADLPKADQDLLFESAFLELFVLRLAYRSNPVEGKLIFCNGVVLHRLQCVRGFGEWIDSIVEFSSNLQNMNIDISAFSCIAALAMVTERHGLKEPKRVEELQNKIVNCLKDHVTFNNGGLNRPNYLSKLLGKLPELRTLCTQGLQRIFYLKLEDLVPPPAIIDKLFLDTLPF
In short: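 Endpoint: reporter mRNA increase relative to DMSO. HepG2 cells transfected with reporter units, treated 24 h; RNA processed by RT-PCR, labelling, HpaI digestion and capillary electrophoresis.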

[8] = target: Transcriptional activator Myb (Homo sapiens) (UniProt P10242); assay: ATG_Myb_CIS: Attagene CIS-FACTORIAL HepG2 Assay for human Myeloblastosis (Myb) Proto-Oncogene Transcription Factor (AID 2282986); conditions: HepG2 Attagene CIS-FACTORIAL Myb reporter transcription; actives raise or lower the signal
Sequence of Transcriptional activator Myb (Homo sapiens) (P10242 whole entry, looked up): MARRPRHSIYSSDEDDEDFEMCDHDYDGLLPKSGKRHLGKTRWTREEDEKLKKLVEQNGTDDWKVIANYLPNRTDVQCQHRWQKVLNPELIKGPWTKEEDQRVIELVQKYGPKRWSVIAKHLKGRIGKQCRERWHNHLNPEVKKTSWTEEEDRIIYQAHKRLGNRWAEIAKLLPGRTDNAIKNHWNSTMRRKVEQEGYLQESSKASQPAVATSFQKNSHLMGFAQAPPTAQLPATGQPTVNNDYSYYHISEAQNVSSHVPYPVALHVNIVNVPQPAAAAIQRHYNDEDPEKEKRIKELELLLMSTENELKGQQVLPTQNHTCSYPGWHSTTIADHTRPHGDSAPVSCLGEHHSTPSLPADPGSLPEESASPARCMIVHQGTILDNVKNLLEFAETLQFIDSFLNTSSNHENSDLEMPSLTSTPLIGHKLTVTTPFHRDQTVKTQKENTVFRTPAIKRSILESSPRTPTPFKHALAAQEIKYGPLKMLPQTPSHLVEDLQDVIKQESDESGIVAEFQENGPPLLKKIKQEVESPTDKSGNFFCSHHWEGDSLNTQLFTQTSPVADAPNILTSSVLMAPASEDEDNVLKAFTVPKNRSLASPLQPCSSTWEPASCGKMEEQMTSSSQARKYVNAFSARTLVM
In short: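 Reporter transcript levels, quantified by fluorescent RT-PCR and capillary electrophoresis, serve as the read-out. Transfected HepG2 cells carrying cis-promoter reporter units are dosed for 24 hours, and curves are fitted bidirectionally against DMSO controls.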

[9] = ATG_NFI_CIS: Attagene CIS-FACTORIAL HepG2 Assay for human Nuclear Factor I (NFI) (AID 2282989); conditions: HepG2 cis-regulatory reporter, NFI response element transcription; actives raise or lower the signal
In short: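 Multiplexed cis-reporter system in human HepG2 cells reports native TF activity as reporter mRNA induction 24 h post-dose. Fragments labelled with 6-FAM, HpaI-digested and resolved by capillary electrophoresis; activity fitted both directions versus DMSO.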

[10] = target: Myc proto-oncogene protein (Homo sapiens) (UniProt P01106); assay: ATG_Myc_CIS: Attagene CIS-FACTORIAL HepG2 Assay for human Myelocytomatosis (Myc) Proto-Oncogene Transcription Factor (AID 2282990); conditions: HepG2, Attagene cis-reporter transcription factor activity; actives raise or lower the signal
In short: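 Read-out: fluorescent reporter mRNA fragments resolved by capillary electrophoresis after RT-PCR. Human HepG2 liver cells carried transfected cis-element reporter units and were dosed for 24 h. Gain or loss of signal fitted relative to DMSO baseline.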

[11] = ATG_NRF2_ARE_CIS: Attagene CIS-FACTORIAL HepG2 Assay for human Nuclear Factor Erythroid 2 Related Factor 2 (NFR2) response to Antioxidant Response Elements (ARE) (AID 2282992); conditions: HepG2 Attagene ARE/NRF2 reporter, transcription factor activity; actives raise or lower the signal
In short: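 Endogenous transcription factor activity read out as reporter transcript levels (RT-PCR plus capillary electrophoresis, fluorescence) in transiently transfected HepG2 cells. Measured at 24 h after dosing; gain or loss of signal fitted versus DMSO.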

[12] = ATG_Oct_MLP_CIS: Attagene CIS-FACTORIAL HepG2 Assay for human Octamer-Binding Transcription Factor (Oct) (AID 2282993); conditions: HepG2 Attagene cis-factorial Oct reporter, mRNA; actives raise or lower the signal
In short: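 After 24 h compound exposure, transfected HepG2 cells were lysed for total RNA; reporter-specific cDNA was PCR-amplified, fluorescently labelled and sized by capillary electrophoresis. Bidirectional curve fitting used DMSO as baseline.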

[13] = BSK_3C_TissueFactor: BioMAP Diversity Plus: 3C Assay for Tissue Factor Biomarker Activity (AID 2282997); conditions: BioMAP 3C HUVEC, tissue factor biomarker readout; actives raise or lower the signal
In short: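 HUVEC, 3C system, 24 h post-dose; Tissue Factor by ELISA; bidirectional fit vs DMSO baseline.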

[14] = BSK_3C_uPAR: BioMAP Diversity Plus: 3C Assay for Urokinase-type plasminogen activator receptor (uPAR) Biomarker Activity (AID 2282998); conditions: BioMAP 3C HUVEC, uPAR biomarker ELISA; actives raise or lower the signal
In short: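 Values derive from bidirectional curve fitting relative to DMSO, which served as baseline of activity. uPAR was measured by ELISA in human umbilical vein endothelial primary cultures 24 h after compound addition.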

[15] = BSK_3C_VCAM1: BioMAP Diversity Plus: 3C Assay for Vascular cell adhesion molecule 1 (VCAM1) Biomarker Activity (AID 2282999); conditions: BioMAP 3C HUVEC, VCAM1 ELISA, cytokine-stimulated; actives raise or lower the signal
In short: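 HUVEC primary cells, 24 h compound exposure; VCAM-1 by ELISA; gain/loss of signal fitted bidirectionally vs DMSO baseline.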

[16] = BSK_4H_Eotaxin3: BioMAP Diversity Plus: 4H Assay for Eotaxin 3 Biomarker Activity (AID 2283000); conditions: primary human endothelial cells (HUVEC); actives raise or lower the signal
In short: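 Readout is Eotaxin-3 (CCL26) level by ELISA in primary human umbilical vein endothelial cells harvested 24 h after chemical exposure; activity fitted in both directions against DMSO control.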

[17] = target: Bile acid receptor (Homo sapiens) (UniProt Q96RI1); assay: ATG_FXR_TRANS: Attagene TRANS-FACTORIAL HepG2 Assay for Farnesoid X Receptor (FXR) (AID 2282979; active = hit-call score of the fitted dose curve at least 0.9, where 1 is the maximum;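 also: hits raise reporter mRNA above DMSO so AC50 marks FXR activation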); conditions: HepG2 Attagene TRANS FXR-GAL4 reporter transcription
Sequence of Bile acid receptor (Homo sapiens) (Q96RI1 whole entry, looked up, the tested form may be a part): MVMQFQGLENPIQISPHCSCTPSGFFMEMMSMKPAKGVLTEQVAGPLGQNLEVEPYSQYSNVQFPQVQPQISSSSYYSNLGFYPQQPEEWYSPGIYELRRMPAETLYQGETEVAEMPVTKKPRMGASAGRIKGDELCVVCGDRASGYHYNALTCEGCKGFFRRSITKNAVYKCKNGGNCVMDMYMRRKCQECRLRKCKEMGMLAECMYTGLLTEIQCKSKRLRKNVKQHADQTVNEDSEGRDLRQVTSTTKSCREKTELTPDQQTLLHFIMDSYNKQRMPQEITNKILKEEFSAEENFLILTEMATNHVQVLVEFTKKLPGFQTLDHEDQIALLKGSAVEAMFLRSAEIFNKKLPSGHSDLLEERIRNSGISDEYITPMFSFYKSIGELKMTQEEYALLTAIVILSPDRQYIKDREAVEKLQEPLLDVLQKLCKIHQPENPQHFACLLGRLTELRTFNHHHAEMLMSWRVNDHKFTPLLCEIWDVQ
In short: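 Read-out: fluorescent reporter transcripts quantified by capillary electrophoresis after RT-PCR of total RNA. Source cells were HepG2 transiently carrying chimeric NR-GAL4 plus GAL4-UAS reporter units, dosed 24 h. Activity fitted upward relative to DMSO baseline.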

[18] = target: Nuclear respiratory factor 1 (Homo sapiens) (UniProt Q16656); assay: ATG_NRF1_CIS: Attagene CIS-FACTORIAL HepG2 Assay for human Nuclear Respiratory Factor 1 (NRF1) Orphan Gene (AID 2282987); conditions: HepG2 NRF1 cis-element reporter, Attagene multiplex; actives raise or lower the signal
Sequence of Nuclear respiratory factor 1 (Homo sapiens) (Q16656 whole entry, looked up): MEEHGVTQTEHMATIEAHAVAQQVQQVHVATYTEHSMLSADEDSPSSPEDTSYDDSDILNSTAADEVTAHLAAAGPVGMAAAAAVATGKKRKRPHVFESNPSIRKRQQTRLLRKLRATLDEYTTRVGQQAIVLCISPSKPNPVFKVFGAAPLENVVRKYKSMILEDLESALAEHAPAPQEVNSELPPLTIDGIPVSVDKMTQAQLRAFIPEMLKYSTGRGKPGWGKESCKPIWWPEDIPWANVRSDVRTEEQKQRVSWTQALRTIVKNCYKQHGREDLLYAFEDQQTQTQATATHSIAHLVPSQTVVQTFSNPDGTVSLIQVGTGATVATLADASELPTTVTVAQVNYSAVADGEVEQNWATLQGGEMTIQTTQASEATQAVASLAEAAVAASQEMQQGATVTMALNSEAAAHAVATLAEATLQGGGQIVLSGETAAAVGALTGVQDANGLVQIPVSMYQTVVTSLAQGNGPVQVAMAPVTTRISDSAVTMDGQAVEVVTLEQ
In short: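 Multiplexed cis-reporter assay, HepG2 cells, 24 h treatment. Total RNA → oligo(dT) RT → PCR with reporter-specific primers → 6-FAM primer extension → HpaI cut → CE. Bidirectional fit vs DMSO.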

[19] = target: Cellular tumor antigen p53 (Homo sapiens) (UniProt P04637); assay: ATG_p53_CIS: Attagene CIS-FACTORIAL HepG2 Assay for human p53 Transcription Factor (AID 2282994); conditions: HepG2 p53 cis-element reporter, Attagene mRNA; actives raise or lower the signal
Sequence of Cellular tumor antigen p53 (Homo sapiens) (P04637 whole entry, looked up): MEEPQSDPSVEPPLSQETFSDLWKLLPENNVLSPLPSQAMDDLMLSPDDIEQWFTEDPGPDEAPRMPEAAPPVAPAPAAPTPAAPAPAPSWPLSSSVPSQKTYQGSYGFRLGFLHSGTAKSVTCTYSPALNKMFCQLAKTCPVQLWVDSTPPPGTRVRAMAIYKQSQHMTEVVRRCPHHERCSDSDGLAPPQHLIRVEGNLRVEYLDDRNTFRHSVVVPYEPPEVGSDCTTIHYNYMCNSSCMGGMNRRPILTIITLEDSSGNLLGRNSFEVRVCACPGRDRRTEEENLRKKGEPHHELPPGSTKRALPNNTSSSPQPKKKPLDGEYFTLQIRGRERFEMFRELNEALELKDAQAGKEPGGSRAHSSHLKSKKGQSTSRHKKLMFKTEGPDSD
In short: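 Endogenous p53 activity read in transiently transfected HepG2 from a cis-element-driven reporter transcript after 24 h exposure. RNA reverse-transcribed, PCR-amplified, fluorescently labelled and sized by capillary electrophoresis; gain or loss fitted against DMSO baseline.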

[20] = ATG_NF_kB_CIS: Attagene CIS-FACTORIAL HepG2 Assay for human Nuclear Factor Kappa B (NF-kB) (AID 2282991); conditions: HepG2 Attagene cis-factorial NF-kB reporter mRNA; actives raise or lower the signal
In short: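 Transient MRTU transfection of human HepG2 liver cells → 24 h chemical exposure → total RNA, oligo(dT) RT → PCR, 6-FAM primer extension, HpaI digest 2 h 37 C → CE fragment analysis. Bidirectional fitting, DMSO negative control.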

Measured: AC50

OCCC(F)(F)C(F)(F)C(F)(F)C(F)(F)F
not listed: [10] | [20]
inactive: all other assays above

OC(O)(C(F)C(O)(O)C(F)(F)F)C(F)(F)F
inactive: [1] | [17] | [2] | [4] | [5] | [6] | [8] | [10] | [11] | [12] | [13] | [14] | [15]
active: [7] 31.5 µM and 19.1 µM | [9] 52.4 µM and 51.5 µM | [20] 16.6 µM and 7.74 µM | [11] 39.4 µM | [19] 28.4 µM and 21.2 µM | [13] 13.6 µM | [14] 15.2 µM | [16] 53.3 µM and 53.6 µM

C=CCc1cc(S(=O)(=O)c2ccc(O)c(CC=C)c2)ccc1O
inactive: [1] | [17] | [5] | [6] | [8] | [9] | [20] | [12]
active: [11] 7.04 µM | [13] 32 µM | [14] 12.8 µM | [15] 32 µM | [16] 27.1 µM

FC(F)(F)C(F)(F)C(F)(F)C(F)(F)C(F)(F)C(F)(F)I
inactive: [1] | [17] | [2] | [3] | [5] | [6] | [7] | [8] | [9] | [11] | [12] | [19] | [13] | [14] | [15] | [16]
active: [11] 107 µM

C[Si](C)(C)C(F)(F)C(F)(F)C(F)(F)F
not listed: [8] | [10] | [18] | [20]
inactive: all other assays above
